Rows were chosen to be rich in hits. Some 2.2% of all compounds tested hit in one or more screens of this group.
HIF-2a block = inhibitors of HIF-2a | 786-0 RCC cells HIF-2a reporter, luciferase luminescence, overnight | AID 624352 | inhibition, % at 18.8 µM | 360,000 tested, 0.72% active;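 active means inhibition of the luminescence signal of 40% or more relative to plate controls, in a single-dose primary screen at 18.75 µM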
PPC-1+TRAIL kill = PPC-1 cancer cell killing with TRAIL present; PPC-1 cells + TRAIL, ATPLite viability luminescence; cell killing (% activity), % at 4 µM or 5 µM; 220,000 tested, 0.41% active;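 active means cell killing above 50% in the first pass at 4 µM, then a duplicate retest at 5 µM averaging 50% or more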
CF NFkB inh = blocks PAF-induced NF-kB reporter in cystic fibrosis cells; KKLEB NF-kB-GFP reporter, GFP fluorescence overnight; inhibition, % at 5 µM; 360,000 tested, 0.86% active; AID 588850;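 active means at least 50% inhibition at 5 µM, scaled per plate between neutral and stimulator controls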;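 further: PAF is a Pseudomonas aeruginosa culture filtrate used as stimulus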
KKLEB cytotox = CF airway cell cytotoxicity counter-screen | KKLEB CF airway cells viability, ATPlite luminescence, overnight; active compounds read low; cells stimulated with P. aeruginosa culture filtrate | activity change (cytotoxicity), % at 5 µM | 360,000 tested, 0.36% active | AID 602141;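 active means corrected activity change at or below -50% at 5 µM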
C8 TRAIL sens = caspase-8 TRAIL sensitization. NB7+C8 cells + TRAIL, ATPlite viability luminescence. inhibition (viability loss, TRAIL sensitization), % at 10 µM. 360,000 tested, 1% active. AID 624354;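 active means compounds causing at least 50% loss of cell viability in the single-dose screen, relative to plate controls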
iPSC survival up = increases survival of single human iPS cells | hiPSC single-cell survival, ATPlite luminescence; 100% = ROCK inhibitor wells, 0% = DMSO | 360,000 tested, 0.044% active | AID 602274 | survival enhancement, % at 20 µM; in the data active means survival enhancement above about 18%;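 further: cells exposed to compounds for 16 hours before the ATP read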
CF NFkB inh conf = CF NF-kB inhibition confirmation, single concentration. 1,300 tested, 64% active. inhibition, % at 5 µM. shares compounds with CF NFkB inh. AID 602472. KKLEB CF airway cells, PAF-induced NF-kB-GFP fluorescence, overnight; in the data active means inhibition above about 40%;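 further: stimulus PAF is a Pseudomonas aeruginosa filtrate and not platelet activating factor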
Numbers stand for hits; – = inactive; · = no result given.

SMILES	HIF-2a block	PPC-1+TRAIL kill	CF NFkB inh	KKLEB cytotox	C8 TRAIL sens	iPSC survival up	CF NFkB inh conf
CCOC(=O)/C=c1/s/c(=C\c2c(OC)ccc3ccccc23)c(=O)n1CC(=O)NCC1CCCO1 (configuration not stated)	–	·	54	–	–	–	65
O=C(c1ccc(O)c(Br)c1)c1cc(Br)ccc1O	–	·	66	–	–	–	61
COc1ccc(CN2C[C@H]3CCCN3c3cc(Br)ccc3S2(=O)=O)cc1	–	·	52.8	–	–	–	56.2
Cc1ccc(-c2ccc(CN3C(C(C)C)C(=O)N(Cc4cn(Cc5ccco5)nn4)CCS3(=O)=O)cc2)cc1 (configuration not stated)	–	·	68.7	–	–	–	–
COc1ccc(-c2c([C@H]3[C@H]4C=CC[C@@H](C)[C@@H]4C(=O)N3Cc3ccccc3)ccc3ccccc23)cc1OC	–	–	62	–	–	–	46
C=CCNC(=O)/C(C#N)=C\c1cc(Cl)c(O)c(OCC)c1	–	–	–	–	–	–	·
Cn1c(-c2ccc(C#N)cc2)c(C#Cc2ccccc2)c2ccccc21	–	·	–	–	–	–	·
c1nc(NCc2ccc3c(c2)OCO3)c2cc(-c3ccc4c(c3)OCCO4)ccc2n1	–	·	–	–	–	–	·
NC(N)=N/N=C/c1ccccc1	–	–	–	–	–	–	·
Cc1nc2ccccc2cc1C(=O)N/N=C/c1cccc([N+](=O)[O-])c1	–	–	–	–	–	–	·
Cc1cc(C2=NNC(=NC3CC3)SC2)c(C)n1-c1c(C)n(C)n(-c2ccccc2)c1=O	–	–	–	–	–	–	·
CC(C)(CNC(=O)CO/N=C1/C=C2CCC3C(C(O)C[C@@]4(C)C3CC[C@]4(O)C(=O)CO)[C@@]2(C)CC1)C(O)C(=O)O (some centres not stated)	–	·	70	–	–	–	–
COc1ccc(/C=C2\C(=O)ON=C2c2ccccc2)cc1	–	·	–	–	–	–	·
CCCc1ccc(C2C3=C(CC(C)(C)CC3=O)NC3=C2C(=O)c2ccccc23)cc1 (configuration not stated)	–	–	–	–	–	–	·
COc1ccc(COC(=O)C2=C(C)NC(=O)NC2c2ccc(F)cc2)cc1 (configuration not stated)	–	·	60	–	–	–	59
COc1ccc(-n2ncc3c(N4CCN(Cc5ccccc5)CC4)ncnc32)cc1	–	–	66	–	–	–	74
COc1ccccc1NC(=O)CN(Cc1ccco1)C(=O)c1ccc(Cl)nc1	–	–	–	–	–	–	·
CC(C)(C)c1ccc(CC(=O)N2CCC2(C)C(=O)NS(=O)(=O)c2cccs2)cc1 (configuration not stated)	–	·	–	–	–	–	·
O=C(Nc1cccnc1)c1sc2cccc(F)c2c1Cl	–	–	52.6	–	–	–	53.7
CCn1c(=O)c([N+](=O)[O-])c(NCC2CCCO2)c2ccccc21 (configuration not stated)	–	–	–	–	–	–	·
Cc1ccnc(NC(=O)Cc2ccc(-c3ccccc3)cc2)c1	–	·	62	–	–	–	58
Cc1cccc(CN2CCN(C3CN(C4CCCCC4)S(=O)(=O)C3)CC2)c1 (configuration not stated)	–	·	–	–	–	–	·
CC(=O)c1ccc(NC(=O)Nc2ccc3c(c2)N(C)C(=O)CS3)cc1	–	–	72	–	–	–	53
COc1ccc(-c2ccc([C@H]3[C@H]4C=CC[C@@H](C)[C@@H]4C(=O)N3Cc3ccccc3)c(F)c2)cc1C	–	–	–	–	–	–	·
CC1(c2ccccc2)NC(=O)N(CC(=O)N2CCN(S(=O)(=O)c3ccccc3[N+](=O)[O-])CC2)C1=O (configuration not stated)	–	·	–	–	–	–	·
SMILES	HIF-2a block	PPC-1+TRAIL kill	CF NFkB inh	KKLEB cytotox	C8 TRAIL sens	iPSC survival up	CF NFkB inh conf
CC(C)CC1C(=O)N(Cc2cn(Cc3ccco3)nn2)CCS(=O)(=O)N1Cc1ccc(-c2ccc(Cl)cc2)cc1 (configuration not stated)	–	·	64.6	–	–	–	41.3
COc1ccc(CCNc2nc(-c3cccnc3)nc3ccccc23)cc1OC	–	·	58	–	–	–	–
Fc1cccc2sc(Nc3nc4cc5c(cc4s3)OCO5)nc12	–	–	–	–	–	–	·
CC(=O)Nc1ccc(NC(=O)C(F)(F)F)cc1	–	–	–	–	–	–	·
C[C@]12C[C@H](O)[C@H]3[C@@H](CCC4=CC(=O)CC[C@@]43C)[C@@H]1CC[C@@H]2C(=O)CO	–	–	–	–	–	–	·
CCCCCCCCCCCC(=O)c1c(O)cccc1O	–	–	71	–	–	–	41
COc1cccc(NC(=O)Nc2nnc(CC(=O)NCc3ccccc3)s2)c1	–	–	61.2	–	–	–	79.9
COc1cccc(CNCCSc2nnnn2C)c1	–	–	–	–	–	–	·
Cc1sc2ncnc(N3CCC(C(=O)Nc4cc(Cl)ccc4Cl)CC3)c2c1C	–	·	–	–	–	–	·
COc1cc(CN(C)c2ccc(S(=O)(=O)N3CCCC3)cn2)ccc1OC(F)F	–	·	54	–	–	–	55
CC(=O)OCC(=O)C1(O)CCC2C3CCC4=CC(=O)CCC4(C)C3(Cl)C(O)CC21C (configuration not stated)	–	·	77	–	–	–	–
COc1ccccc1/C=C/C(=O)OCC(=O)N1CCN(S(=O)(=O)c2ccc(C)cc2C)CC1	–	·	–	–	–	–	·
COc1cccc(-c2nnc3sc(C4CCCCC4)nn23)c1	–	–	86	–	–	–	96
COc1ccc(S(=O)(=O)N2CCN(C(=O)c3cc4c(s3)CCC4)CC2)cc1	–	·	–	–	–	–	·
O=C(Nc1ccc2c(c1)OCCO2)C1CCC1	–	–	–	–	–	–	·
CN(C1CCCCC1)S(=O)(=O)c1ccc(=S)[nH]c1	–	·	–	–	–	–	·
CCOC(=O)C1=C(CC)Nc2ccccc2N=C1NC(=O)c1oc2ccccc2c1C	–	–	76.2	–	–	–	94.8
CCOC(=O)Cc1csc(N/N=C\c2cccc(Br)c2)n1	–	–	–	–	–	–	·
COc1ccc(-c2oc3ccc(-c4ccc(OC)nc4)cc3c2C#CC2(O)CCCCC2)cc1	–	·	64	–	–	–	54
CCc1ccc(-c2nc(CS(=O)CC(=O)NCCCN3CCOCC3)c(C)o2)cc1 (configuration not stated)	–	·	–	–	–	–	·
COC(=O)c1ccccc1NC(=O)C1CCCO1 (configuration not stated)	–	–	–	–	–	–	·
CC(C)[C@H](NC(=O)N1CCn2c1nc1ccccc12)C(=O)NCc1ccccc1Cl	–	·	–	–	–	–	·
COc1ccc(C2N(c3ccc4c(c3)OCCO4)C(=O)C2(F)F)cc1OC (configuration not stated)	–	–	–	–	–	–	·

Assay outcomes deposited in PubChem by Sanford-Burnham Center for Chemical Genomics.
